VP16 counter = VP16 counterscreen qHTS for inhibitors of ROR gamma transcriptional activity; Drosophila S2 Gal4-VP16 UAS-luciferase, luminescence, 20 h; Potency, µM (doses to about 53.6 µM), for the others: at the highest dose activity, negative = inhibition, hits mostly inhibitors; hit rate 3.5% among 310,000; AID 2546, 2010;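 note: Gal4-VP16 expression switched on by copper sulfate through the metallothionein promoter; potency is the fitted concentration of half-maximal effect; nearly all actives have a fitted effect of over 50% in size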
ELG1 DNA repair = qHTS screen for small molecules that inhibit ELG1-dependent DNA repair in human embryonic kidney (HEK293T) cells expressing luciferase-tagged ELG1; HEK293T ELG1-luciferase reporter, luminescence, 16 h; DNA damage induced by 5-fluorouridine; hit rate 2.3% among 330,000; Potency, µM (series often up to 46.1 µM), for inactives: at the top dose activity change, negative = inhibition, usual class: inhibitors; AID 504467, 2011; note: potency is the fitted concentration of half-maximal effect; nearly all actives have a fitted effect of over 55% in size
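DMSO vehicle served as the neutral condition. Each well held 2,000 cells given 5-fluorouridine plus compound; after 16 hr at 37 °C/5% CO2, ONE-Glo was added and luciferase measured 30 min later.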
TSHR antag = Antagonists of the Thyroid Stimulating Hormone Receptor: HTS campaign | TSHR-expressing cells, TSH-stimulated cAMP HTRF, 2 h; active compounds read low | Thyrotropin receptor (Homo sapiens), P16473 | AID 504810, 2011 | hit rate 0.2% among 330,000 | activity change, negative = inhibition, % at 11.5 µM;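 active = activity change below a set negative limit, meaning inhibition stronger than a set level, cut at about -70% in these data; inconclusive = activity change between two set negative limits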
Target sequence (P16473 whole entry, looked up): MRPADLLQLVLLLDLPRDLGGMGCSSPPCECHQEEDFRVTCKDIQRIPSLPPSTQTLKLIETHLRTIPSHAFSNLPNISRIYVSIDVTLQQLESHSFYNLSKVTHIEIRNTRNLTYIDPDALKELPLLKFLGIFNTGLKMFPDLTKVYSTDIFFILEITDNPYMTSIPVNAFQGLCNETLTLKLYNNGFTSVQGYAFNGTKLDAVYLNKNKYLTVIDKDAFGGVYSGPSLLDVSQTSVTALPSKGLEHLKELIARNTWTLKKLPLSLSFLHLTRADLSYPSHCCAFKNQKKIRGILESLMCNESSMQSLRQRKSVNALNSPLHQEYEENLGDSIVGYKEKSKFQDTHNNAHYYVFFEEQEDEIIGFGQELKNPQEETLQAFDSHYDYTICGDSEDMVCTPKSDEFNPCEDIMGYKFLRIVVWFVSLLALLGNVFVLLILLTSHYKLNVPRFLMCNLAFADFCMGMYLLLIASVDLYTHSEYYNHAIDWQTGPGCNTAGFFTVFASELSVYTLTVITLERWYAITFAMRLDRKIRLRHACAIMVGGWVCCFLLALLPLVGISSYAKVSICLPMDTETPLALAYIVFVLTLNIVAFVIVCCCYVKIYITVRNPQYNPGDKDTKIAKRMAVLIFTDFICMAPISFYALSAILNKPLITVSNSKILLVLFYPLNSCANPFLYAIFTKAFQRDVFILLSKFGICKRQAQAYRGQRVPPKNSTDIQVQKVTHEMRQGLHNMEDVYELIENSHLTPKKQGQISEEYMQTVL
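Cell-based HTRF cAMP assay; TSHR cells + compound, TSH EC80 (4nM final), 2 h, 37 deg C. Lysis with anti-cAMP cryptate and cAMP-d2, 30 min RT, read 665/620 nm.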
RORg inh = qHTS for inhibitors of ROR gamma transcriptional activity; AID 2551, 2010; hit rate 5.4% among 310,000; Potency, µM (top dose mostly 53.6 µM), for the others: at the highest dose activity change, negative = inhibition, most hits filed as inhibitors; Drosophila S2 Gal4-RORgamma UAS-luciferase reporter, 20 h; note: potency is the fitted concentration of half-maximal effect; nearly all actives have a fitted effect of over 60% in size
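Drosophila S2 cells stably expressing Gal4-DBD/mouse RORγ fusion under metallothionein promoter plus UAS-luciferase; compound 1 h, then 700 uM CuSO4 induction for 20 h at ambient temperature; inhibition read as reduced luminescence.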
B2AR arrestin = qHTS assay of beta-arrestin-biased ligands of beta2-adrenergic receptor; Beta-2 adrenergic receptor (Homo sapiens), P07550; beta-arrestin recruitment to beta2AR, cell-based reporter; Potency, µM (highest dose often 46.1 µM), for inactives: top-dose activation, usual class: activators; hit rate 0.02% among 330,000;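 note: potency is the fitted concentration of half-maximal effect; 0% = DMSO controls and full agonism = EC100 isoproterenol or metaproterenol; nearly all actives have a fitted effect of over 65% in size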
ELG1 FLuc counter = qHTS screen for small molecules that inhibit ELG1-dependent DNA repair: Hit Confirmation in Cell-Based Luciferin Assay; shares compounds with ELG1 DNA repair; cell-free firefly luciferase luminescence counter-screen, ViewLux; Potency, µM (top dose mostly 46.1 µM), for inactives: at the top dose activity change, negative = inhibition, actives largely listed as inhibitors; hit rate 3% among 350; AID 624247, 2012; note: potency is the fitted concentration of half-maximal effect
ELG1 Luc conf = HTS assay for small molecules that inhibit ELG1-dependent DNA repair in human embryonic kidney (HEK293T) cells expressing luciferase-tagged ELG1: Hit Confirmation; shares compounds with ELG1 DNA repair; HEK293T ELG1-luciferase levels, luminescence; cells co-treated with 5-fluorouridine; Potency, µM (top dose mostly 46.1 µM), for inactives: top-dose activity change, negative = inhibition, actives largely listed as inhibitors; hit rate 68% among 670; note: potency is the fitted concentration of half-maximal effect; nearly all actives have a fitted effect of over 55% in size
ELG1-Luc MMS = confirmation of human ELG1 repair inhibitors, MMS stimulated; HEK293T luciferase-tagged ELG1 level, MMS stimulated; Potency, µM (doses to about 46.1 µM), for inactives: at the top dose activity change, negative = inhibition, most hits filed as inhibitors; hit rate 53% among 670; shares compounds with ELG1 DNA repair; note: potency is the fitted concentration of half-maximal effect; nearly all actives have a fitted effect of over 60% in size
ELG1 5-FU = qHTS screen for small molecules that inhibit ELG1-dependent DNA repair: Hit Confirmation with 5FU Viability; shares compounds with ELG1 DNA repair; cell viability with 5-FU, ELG1-dependent repair; Potency, µM (doses to about 46.1 µM), for the others: top-dose activity change, negative = viability loss, most hits filed as cytotoxic; 670 tested, under 10 active;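 note: ELG1-luc HEK293T cells cotreated with 5-fluorouridine at 10 µM final; potency is the fitted concentration of half-maximal effect; viability measured 16 h after compound addition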
ELG1 MMS viab = qHTS screen for small molecules that inhibit ELG1-dependent DNA repair: Hit Confirmation with MMS Viability. shares compounds with ELG1 DNA repair. Cell viability with MMS, ELG1-dependent DNA repair. Potency, µM (titrated, usually from 46.1 µM), inactives show at the top dose activity change, negative = viability loss, hits mostly cytotoxic. hit rate 33% among 670;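 note: ELG1-luc HEK293T cells co-treated with 10 µM MMS; potency is the fitted concentration of half-maximal effect; viability read 16 h after compound addition; nearly all actives have a fitted effect of over 60% in size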
ELG1 unstim viab = qHTS screen for small molecules that inhibit ELG1-dependent DNA repair: Hit Confirmation with Unstimulated Viability Assay. shares compounds with ELG1 DNA repair. cell viability counter-screen, unstimulated, luminescence. Potency, µM (highest dose often 45.9 µM), inactives show at the highest dose activity change, negative = loss of viability, actives largely listed as cytotoxic. hit rate 8% among 900. AID 624252, 2012;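 note: potency is the fitted concentration of half-maximal effect; compound exposure lasted 16 hours before reading; nearly all actives have a fitted effect of over 55% in size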
FLuc enzyme = qHTS screen for small molecules that inhibit ELG1-dependent DNA repair: Hit Confirmation in Biochemical Luciferin Assay; shares compounds with ELG1 DNA repair; purified firefly luciferase, luminescence counter-screen; Potency, µM (highest dose often 57.5 µM), without a hit: top-dose activity, negative = inhibition, usual class: inhibitors; hit rate 10% among 350; AID 624253, 2012; note: potency is the fitted concentration of half-maximal effect
An asterisk follows results filed as active; ? = inconclusive; · = no result shown; [ ] = dose if it differs, or a comment. Hits are enriched below; roughly 7.5% of the tested compounds scored in any of these assays. Unless noted, calls come from the whole dose curve; as a rule, active = well fitted curve in the direction sought with a large enough effect; inconclusive = small, poorly fitted or top-dose-only effect, or another doubt; inactive = no such curve, though single readings can be large; an effect the other way counts as inactive or inconclusive. Unless noted, % is set by controls: 0 for no effect and ±100 for the full control effect.

SMILES	VP16 counter	ELG1 DNA repair	TSHR antag	RORg inh	B2AR arrestin	ELG1 Luc conf	ELG1-Luc MMS	ELG1 5-FU	ELG1 MMS viab	ELG1 unstim viab	others
CC[C@H](C)[C@H](NC(=O)[C@H](Cc1ccc(O)cc1)NC(=O)[C@H](Cc1cnc[nH]1)NC(=O)[C@H](CCCNC(=N)N)NC(=O)[C@H](CC(C)C)NC(=O)[C@H](C)NC(=O)[C@H](CO)NC(=O)[C@H](Cc1ccc(O)cc1)NC(=O)[C@H](Cc1ccc(O)cc1)NC(=O)[C@H](CCCNC(=N)N)NC(=O)[C@H](C)NC(=O)[C@H](CC(C)C)NC(=O)[C@H](CC(=O)O)NC(=O)[C@H](CCC(=O)O)NC(=O)[C@H](C)NC(=O)[C@@H]1CCCN1C(=O)[C@H](C)NC(=O)[C@H](CC(=O)O)NC(=O)[C@H](CCC(=O)O)NC(=O)CNC(=O)[C@@H]1CCCN1C(=O)[C@H](CC(N)=O)NC(=O)[C@H](CC(=O)O)NC(=O)[C@@H]1CCCN1C(=O)[C@H](CCCCN)NC(=O)[C@H](CO)NC(=O)[C@@H]1CCCN1C(=O)[C@@H](N)Cc1ccc(O)cc1)C(=O)N[C@@H](CC(N)=O)C(=O)N[C@@H](CC(C)C)C(=O)N[C@H](C(=O)N[C@H](C(=O)N[C@@H](CCCNC(=N)N)C(=O)N[C@@H](CCC(N)=O)C(=O)N[C@@H](CCCNC(=N)N)C(=O)N[C@@H](Cc1ccc(O)cc1)C(N)=O)[C@@H](C)O)[C@@H](C)CC	-4.2%	·	·	10.4%	·	·	·	·	·	·
Cc1ccc(C(C(=O)NCc2ccccc2)N(Cc2cccs2)C(=O)c2ccc3c(c2)OCCO3)cc1 (stereo not given)	-3.0%	2.91µM*	42.8	18.5%	-0.6%	7.92µM*	7.92µM*	-10.0%	?	?	ELG1 FLuc counter=-4.3%;FLuc enzyme=-2.9%
O=C(Nc1ccc(F)cc1)N1CCN(C(=O)C2CCCO2)CC1 (stereo not given)	0.0%	1.9%	0.0	-4.4%	-0.8%	·	·	·	·	·
C=CCCc1ccc(C#N)c(SCc2c(C(=O)OCC)c3cc(OC(C)=O)c(Br)cc3n2C)n1	-5.8%	2.31µM*	11.5	-12.6%	-0.1%	?	2.81µM*	2.7%	3.97µM*	?	ELG1 FLuc counter=9.6%;FLuc enzyme=3.1%
COc1ccc(CCc2nnc(CCC(=O)N(C)Cc3ccnc4ccccc34)o2)cc1	?	?	-9.7	?	-0.1%	?	7.05µM*	-7.5%	6.28µM*	?
CS(=O)(=O)N1CCCC(c2nc(-c3ccc(S(=O)(=O)NCc4ccccc4)cc3)no2)C1 (stereo not given)	?	3.66µM*	-43.4	9.5%[10 µM]	0.2%	14.1µM*	1.99µM*	-20.0%	1.99µM*	14.1µM*
CC(=O)n1cc(Nc2ccc([N+](=O)[O-])cc2)c2ccccc21	-2.7%	?	7.7	-35.6%	0.0%	·	·	·	·	·
CC1CCc2nc(NC(=O)c3ccc(S(=O)(=O)N4CCCc5ccccc54)cc3)sc2C1 (stereo not given)	-20.4%	2.91µM*	2.0	6.31µM*	-0.7%	?	2.5µM*	7.6%	2.81µM*	?
COC(=O)CCC(=O)Nc1cc(OC)c(OC)cc1Cc1nccc2cc(OC)c(OC)cc12	5.3%	2.0%	-1.5	1.4%	-0.4%	·	·	·	·	·
COc1cc(OC)c2c(-c3cccc(-c4ccc(N(C)C)cc4)c3)cc(=O)oc2c1	-12.3%	?	-2.1	-4.9%	-0.5%	·	·	·	·	-13.1%
O=C(Nc1nc(-c2ccc3c(c2)OCCO3)cs1)c1ccc(S(=O)(=O)N2CCCCC2)cc1	-10.8%	4.11µM*	-41.1	11.5%	-0.4%	?	2.81µM*	7.3%	3.53µM*	-18.4%
COc1ccc(-c2nc3cnc(Nc4cccc(OC)c4)nc3n(C)c2=O)cc1	?	·	·	-24.3%	·	·	·	·	·	·
COc1ccc2c(C)cc(SCC(=O)N3CCOCC3)nc2c1	-1.9%	-10.7%	-4.2	1.7%	0.4%	·	·	·	·	?	ELG1 FLuc counter=141.5%;FLuc enzyme=?
O=c1c2ccccc2oc2ccc(-c3ccc4cc[nH]c4c3)cc12	·	?	-16.5	·	0.5%	·	·	·	·	?	ELG1 FLuc counter=93.5%;FLuc enzyme=0.411µM*
CN(C)c1ccnc(Nc2ccc(O)cc2)c1C#N	-10.1%	-7.7%	-4.9	13.5%	-0.5%	·	·	·	·	·
CC(C)NC(=S)N/N=C/c1cccnc1	-24.7%	5.1%	2.0	?	-0.4%	·	·	·	·	·
O=C(CCc1nnc2n(Cc3ccc(Cl)cc3)c(=O)c3ccccc3n12)N1CCN(c2ccccn2)CC1	-2.8%	3.66µM*	-133.6*	-2.1%	-0.5%	6.28µM*	22.3µM*	?	?	-10.3%
COc1ccccc1NC(=O)c1cc(-c2cc(OC)c(OC)c(OC)c2)nc2ccccc12	?	?	1.1	0.4%	0.1%	·	·	·	·	·
Cc1ccc(-c2nc3c(c(SCC(=O)Nc4cccc(C(=O)O)c4)n2)Cc2cccc(C)c2O3)cc1	·	·	-3.7	·	-0.3%	76.3%	76.8%	6.7%	?	4.9%	ELG1 FLuc counter=71.7%;FLuc enzyme=?
COC(=O)c1c(C(=O)OC)c2ccccn2c1C(=O)c1ccc([N+](=O)[O-])cc1	-12.0%	?	-6.4	-7.3%	-0.1%	·	·	·	·	·
CCOC(=O)c1nc(Nc2ccc(C(C)=O)cc2)c2ccccc2n1	-5.5%	1.64µM*	-1.5	10.0%	0.1%	2.81µM*	?	?	6.8%	-11.7%
O=S1(=O)[C@H]2C[C@H](CO)O[C@@]2(CO)CN1Cc1ccc(-c2cccc(Cl)c2)cc1	·	2.31µM*	-2.1	·	-0.8%	2.5µM*	-5.8%	?	?	?
C=CC(=O)N1C(=O)c2ccccc2S1(=O)=O	-15.1%	·	·	16.9%	·	·	·	·	·	·
COc1ccc(C2=Nn3c(nnc3-c3ccncc3)SC2)cc1OC	12.1%	?	-15.3	-27.2%	0.0%	7.92µM*	-16.8%	?	5.9%	-5.6%	ELG1 FLuc counter=32.5%;FLuc enzyme=-2.0%

Bioassay records as filed in PubChem BioAssay.
